The campaign covered roughly 320,000 compounds. About 2,100 (0.66%) were called active. About 53% were inconclusive and are not listed. Calls follow the shape of the dose curve; as a rule, active = well fitted inhibition curve with a large enough effect in the signal ratio, with a control signal flat (not every such curve was filed as active); inconclusive = small, poorly fitted or top-dose-only effect, or effect the other way, or a change in a side signal; inactive = flat fitted curve, though single readings scatter; the % refers to the signal ratio. Many of the other results were omitted from the sample, so actives are more common in it than they were.
Potency is read from the fitted curve at half-maximal effect.

The assay can be described thus: qHTS Assay for Lipid Storage Modulators in Drosophila S3 Cells.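 As to cell number change: cells counted by Cell Tracker Red CMTPX staining in the red channel.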 As to lipid storage change, negative = inhibition: % is scaled to controls: 0 for no effect and ±100 for the full control effect. Conditions: BODIPY lipid droplet fluorescence, 18-24 h, cells fed with added oleic acid; cell number change: measured here: cell count max response; series mostly up to 46.1 µM. The method in brief: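 Drosophila S3 cells loaded with oleic acid (400 uM, as added) and compounds at several concentrations; lipid droplets imaged by 488-nm laser-scanning cytometry, 500–530 nm intensity and object ratio to cell channel. Percent activity normalized to 20 uM Triacsin C.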
Regarding `CC1Sc2ccc(S(=O)(=O)CCC(=O)NC3CCCCC3C)cc2NC1=O` (stereo unspecified), the Potency entry was “inactive” and the cell number change was 7.41%. Turning to `O=C(O)c1ccc(OCCn2ccnc2)cc1`, the Potency entry is “inactive” and the cell number change was 11.3%. `CC12CCC(c3c(C(=O)N4CCOCC4)nn(-c4ccccc4)c31)C2(C)C` (stereo unspecified): the Potency result is “inactive” and the cell number change was determined as 15.9%. Consider `Cc1ccc(C(=O)Nc2ccc(C(=O)N/N=C/c3cccnc3)cc2)cc1`, for which the Potency result was “inactive” and the cell number change was found to be 17.5%. Take `O=C(COc1ccc2c3c(c(=O)oc2c1)CCC3)N1CCN(c2ccccc2)CC1`: the Potency entry was “inactive” and the cell number change was 28.4%. In the case of `CC(C)(C)C(=O)CC1(O)C(=O)N(Cc2ccc(Cl)cc2)c2ccccc21` (stereo unspecified), the Potency result is “inactive” and the cell number change is 7.61%. Consider `COc1ccc(-c2nc(CS(=O)CC(=O)NC3CCCCCC3)c(C)o2)cc1` (stereo unspecified), for which the Potency result is “inactive”. For `O=C(O)c1cccc(S(=O)(=O)Nc2ccc3oc(=O)sc3c2)c1`, the Potency result is “inactive” and the cell number change was 4.14%.

Take `CCC(C)[C@H](NC(=O)NCc1ccc(Cl)cc1)C(=O)O` (stereo partly specified): the Potency result is “inactive” and the cell number change came out at 4.5%. `CN(C)N=C1c2cc(S(=O)(=O)N(C)C)ccc2-c2ccc(S(=O)(=O)N(C)C)cc21`: the Potency entry was “inactive” and the cell number change was -8.49%.

For the compound `COCCCNC(=O)/C=C1\Sc2ccccc2N(Cc2ccccc2F)C1=O`, the Potency entry was “inactive” and the cell number change worked out at 12.6%. For `COc1ccc(N(CC(=O)NCc2ccccc2OC)S(=O)(=O)c2ccccc2)cc1`, in that order: 8.2 µM (active) and 10.9%. Turning to `COc1ccc(S(N)(=O)=O)cc1-c1nnc2c3ccccc3c(C)nn12`, the Potency entry is “inactive” and the cell number change turned out to be -15.7%.

Regarding `COc1ccc(N2CCN(C(=O)CCCn3c(=O)c4cccn4c4cccnc43)CC2)cc1`, the Potency entry was “inactive” and the cell number change is 22.2%. Turning to `CC(C)[C@H](NS(=O)(=O)c1ccccc1)C(=O)OCn1nnc2ccccc2c1=O`, the Potency entry was “inactive”.

As to `Cc1ccc(C(CNC(=O)Nc2ccccc2)N2CCN(C)CC2)cc1` (stereo unspecified), the Potency is 7.31 µM (active) and the cell number change was determined as 20.2%. In the same order, the values of `COc1cc2c(cc1OC)C(c1ccc(O)cc1)NCC2` (stereo unspecified) are “inactive” and -6.35%. Turning to `Cc1ccc(C(=O)OCC(=O)NCCC2=CCCCC2)cc1N`, the Potency entry was “inactive”.

With `CCOc1ccc(NC(=S)N2CCC(c3nc4ccccc4[nH]3)CC2)cc1`, the Potency result is “inactive” and the cell number change is 0.472%.

Turning to `COCCCn1c(C(=O)NCCN2CCOCC2)cc2c(=O)n3ccccc3nc21`, the Potency was 1.84 µM (active) and the cell number change is 5.41%. On to `O=C1CN(CC(=O)N2CCOCC2)c2ccccc2O1`, for which the Potency result is “inactive”. As to `CC(C)(C)Cc1nnc(NS(=O)(=O)c2ccc(F)cc2)s1`, the Potency is 0.0517 µM (active) and the cell number change is -2.36%.

Regarding `COCc1nnc(NS(=O)(=O)c2ccc(C)cc2)s1`, the Potency entry was “inactive” and the cell number change was -2.98%.

For `CC(C)(C)c1nc(CN2CCOCC2)cc(CN2CCOCC2)c1O`, the Potency entry was “inactive” and the cell number change was found to be 19.4%.

Consider `Cc1cccc(C(=O)OC2CCOC2=O)c1O` (stereo unspecified), for which the Potency is 0.731 µM (active) and the cell number change came out at 4.5%.

As for `CC1(C)CC(N2CCOCC2)=CC(=[N+]2CCOCC2)C1`, the Potency result was “inactive” and the cell number change is 3.66%.

As for `CC(C)C(C(=O)NCC1CCCO1)N(C(=O)CNS(=O)(=O)c1ccccc1)c1ccc(F)cc1` (stereo unspecified), the Potency result is “inactive” and the cell number change was found to be 10.5%. For `O=C(Cc1ccccc1)NNC(=O)c1ccc(NC(=O)c2ccccc2)cc1`, the Potency result is “inactive” and the cell number change worked out at 27.8%.

With `O=C(CNC(=O)c1cccs1)NCC(=O)OCc1ccc(F)cc1`, the Potency result is “inactive” and the cell number change is -6.51%. As to `COc1cccc(C2/C(=C(/O)c3ccc4c(c3)CC(C)O4)C(=O)C(=O)N2CC2CCCO2)c1` (stereo unspecified), the Potency entry is “inactive” and the cell number change came to 14.4%. For `Cc1ccc(OCc2ccc(C(=O)NCC3CCCO3)cc2)cc1C` (stereo unspecified), the Potency was 10.3 µM (active) and the cell number change was -8.64%. Turning to `COc1ccccc1NC(=O)c1sc(Cl)nc1C`, the Potency result is “inactive” and the cell number change was 1.65%. `CC(=O)NCCC1CCN(C(=O)C2CCC(=O)N(C3CCCC3)C2)CC1` (stereo unspecified): the Potency entry was “inactive” and the cell number change is 0.283%.

For the compound `CCC(Sc1nc2ccccc2o1)C(=O)O` (stereo unspecified), the Potency entry was “inactive” and the cell number change was found to be 11.5%.

Take `Cc1cccc(N(C)S(=O)(=O)c2ccc3[nH]c(=O)c(=O)[nH]c3c2)c1`: the Potency entry is “inactive” and the cell number change is -11.4%. Consider `CC(=O)NCc1cc(-c2ccc(Cl)cc2)no1`, for which the cell number change is -2.06% and the lipid storage change, negative = inhibition was 0.337% [at 9.22 µM] (inactive).

For the compound `CC(=O)c1c(C)[nH]c(C(=O)Nc2ccc3c(c2)OCCO3)c1C`, the Potency entry was “inactive” and the cell number change came out at -13.3%. Regarding `COc1ccc(N2CCN(C(=S)Nc3ccc(C)cc3)CC2)cc1`, the Potency result was “inactive” and the cell number change is 11.6%. Take `CC(=O)NCCc1nc2ccccc2n1Cc1ccccc1`: the Potency result was “inactive” and the cell number change was 18.1%. With `O=C(Nc1ccc(S(=O)(=O)N2CCc3ccccc32)cc1)C(F)(F)F`, the Potency entry was “inactive” and the cell number change was found to be -4.4%. As for `Cc1ccccc1N(CC(=O)NCc1ccco1)C(=O)CCC(=O)Nc1nccs1`, the Potency result is “inactive” and the cell number change came out at 7.88%.

Consider `COc1ccc(NC(=O)N2CCN(c3nc4ccccc4n3C(C)C)CC2)cc1`, for which the Potency is 14.6 µM (active) and the cell number change is -28.6%. Take `CCCCC1C(=O)CC[C@H]2[C@@H]1CC(=O)[C@@H]2C/C=C\CCCC(=O)O` (stereo partly specified): the Potency was 9.2 µM (active) and the cell number change is -6.62%. In the same order, the values of `CN(C)S(=O)(=O)N1CCN(S(=O)(=O)N2CCOCC2)CC1` are “inactive” and 6.09%. For `Cc1cccn2c(=O)nc(SCC(=O)NCc3ccccc3)nc12`, the cell number change is 26.3% and the lipid storage change, negative = inhibition is 14.2% [at 0.0737 µM] (inactive).

These data come from PubChem BioAssay AID2685 (National Center for Advancing Translational Sciences (NCATS), 2010).
